From PubChem
Shown are actives, neighbours in structure and some others; about 19% of the full set was active somewhere.
HT1080NT lethal = qHTS for induction of synthetic lethality in tumor cells producing 2HG: qHTS for the HT-1080-NT fibrosarcoma cell line. Potency, µM (doses to about 46.1 µM), inactives show at the top dose activity, negative = less viability, hits mostly cytotoxic. hit rate 1.6% among 360,000. HT-1080-NT fibrosarcoma viability, CellTiter-Glo ATP luminescence, 48 h;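 further: NT is the 2HG producing partner of a matched IDH1 knockdown line; potency means the concentration at half of the fitted maximal effect; 0% = DMSO-treated cells and -100% = media-only wells without cells; nearly all actives have a fitted effect of over 55% in size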
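Luminescent CellTiter-Glo readout after 48 hours of compound exposure at 37 degrees C defined viability of HT-1080-NT cells. Activity was normalized to DMSO wells and cell-free media wells; concentration-response curves were fitted and assigned curve classes.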
IL1B secr inh = qHTS for Inhibitors of Inflammasome Signaling: IL-1-beta AlphaLISA Primary Screen | hit rate 4.7% among 360,000 | activity change, % at 57.5 µM | THP-1 LPS/ATP IL-1B secretion, AlphaLISA, 16 h; active compounds read low; in the data active means activity change below about -50%; inconclusive means mostly about -30% to -49%
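Secreted IL-1B measured by AlphaLISA bead assay after 16 h compound exposure of THP-1 cells; compounds (final up to 57.5 uM) added 1 h before LPS (250 ng/mL) and ATP (1.25 mM) stimulation; lower signal means less secretion.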
DT40 TDP1 no CPT = qHTS for Inhibitors of human tyrosyl-DNA phosphodiesterase 1 (TDP1): qHTS in cells in absence of CPT; DT40 Tdp1-/- hTDP1 cells, no CPT, ATP luminescence, 48 h; Potency, µM (highest dose often 46.2 µM), for the others: top-dose activity change, negative = growth inhibition, hits mostly inhibitors; hit rate 15% among 420,000; AID 686978, 2013; further: potency means the concentration at half of the fitted maximal effect; nearly all actives have a fitted effect of over 55% in size
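Growth kinetics read by CellTiter-Glo luminescence after ≥48 hr at 37 °C. Cells: DT40 Tdp1-/- stably carrying human TDP1, 400 per well, compound exposure in the absence of CPT (DMSO vehicle).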
TDP1 cell CPT = qHTS for Inhibitors of human tyrosyl-DNA phosphodiesterase 1 (TDP1): qHTS in cells in presence of CPT | hit rate 12% among 420,000 | chicken DT40 Tdp1-/-;hTDP1 cells + 20 nM CPT, ATP luminescence, 48 h | Potency, µM (titrated, usually from 46.2 µM), without a hit: at the highest dose activity change, negative = growth inhibition, usual class: inhibitors | AID 686979, 2013; further: potency means the concentration at half of the fitted maximal effect; nearly all actives have a fitted effect of over 55% in size
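Cell growth measured by CellTiter-Glo luminescence after a minimum 48 h, 37 C compound exposure with 20 nM CPT in Tdp1-knockout DT40 cells stably expressing hTDP1, seeded 400/well; qHTS titration format.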
HT1080 IDH1KD tx = qHTS for induction of synthetic lethality in tumor cells producing 2HG: qHTS for the HT-1080-IDH1KD cell line; HT-1080 IDH1 knockdown viability, ATP luminescence, 48 h; Potency, µM (top dose mostly 46.1 µM), for the others: at the top dose activity, negative = toxicity, actives largely listed as cytotoxic; hit rate 2% among 360,000; AID 686971, 2013;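 further: potency means the concentration at half of the fitted maximal effect; 0% = DMSO wells and -100% = cell-free medium wells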
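Assay cells: HT-1080 with IDH1 knockdown, 750 per well, RPMI/5% FBS. Exposure: 48 h at 37 °C following 2 h pre-incubation. Read: CellTiter-Glo luminescence; fitted concentration-response, curve class assigned.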
Active calls of the source: *; ? = inconclusive; . = not tested or not shown. Unless noted, the call rests on the fitted dose curve; in most records, active means well fitted curve in the direction sought with a large enough effect; inconclusive means small, poorly fitted or top-dose-only effect, or another doubt; inactive means no such curve, though single readings can be large; an effect the other way counts as inactive or inconclusive. Unless noted, on the % scale 0 is the no-effect control and ±100 the full control effect.

SMILES	HT1080NT lethal	IL1B secr inh	DT40 TDP1 no CPT	TDP1 cell CPT	HT1080 IDH1KD tx
Cc1ccc(C(O)c2ncc(-c3ccccc3)[nH]2)c(C)c1 (centres undefined)	3%	-5	-29%	?	-8%
CCn1nc(C(C)C)cc1C(=O)N1CCCC(CO)(Cc2ccc(F)cc2F)C1 (centres undefined)	-2%	28	?	23µM*	10%
Nc1c(C(=O)CSc2nnc(Cc3ccccc3)o2)c(=O)[nH]c(=O)n1C1CC1	0%	10	-21%	-1%	10%
Cc1cc(C)c2oc(-c3ccc(C)c(NC(=S)NC(=O)/C=C/c4ccco4)c3)nc2c1	3%	14	?	?	0%
C/C(=N/NC(=O)NC12CC3CC(CC(C3)C1)C2)c1ccccc1	7%	32	?	-1%	0%
COc1cccc(/C=N/NC(=O)Cn2nc([N+](=O)[O-])cc2C)c1	6%	2	-19%	16%	1%
CCCCOc1ccccc1C1C(C(=O)OC)=C(C)N(C)C(C)=C1C(=O)OC	6%	-17	23µM*	?	-3%
Cc1cc([N+](=O)[O-])ccc1-c1ccc(/C=N/NC(=O)c2ccc(Br)o2)o1	-1%	?	?	?	0%
O=C(NCc1cccnc1)[C@@H]1CC=C[C@@H]2CCN(Cc3ccccc3)C(=O)[C@@H]21	16%	21	1%	4%	8%
CC1CCN(S(=O)(=O)c2ccc3ncn(CC(=O)Nc4ccccc4C(F)(F)F)c(=O)c3c2)CC1	.	.	?	21µM*	.
COc1ccc(/C(O)=C2/C(=O)C(=O)N(c3ccccn3)C2c2cccc(Cl)c2)cc1 (centres undefined)	-6%	-16	5%	1%	-3%
CN(CC(=O)Nc1ccc(Cl)c(C(F)(F)F)c1)S(=O)(=O)c1cnc[nH]1	6%	12	15µM*	15µM*	5%
COc1ccc(C2NN=C(c3ccc(C)cc3)S2)cc1 (centres undefined)	12%	-23	?	-28%	15%
COc1ccccc1C1CC(c2cccs2)=NN1C(=O)CCC(=O)O (centres undefined)	10%	34	-5%	-29%	17%
COc1cn(-c2ccccc2)nc1C(=O)Nc1ccccc1	-1%	-55*	-29%	4%	-22%
Cc1ccccc1NC(=S)NCc1ccc2[nH]c3c(c2c1)CCCC3	-16%	-12	21µM*	?	-5%
O=[N+]([O-])c1cc2no[n+]([O-])c2cc1N1CCCCC1	12%	-78*	0.92µM*	0.58µM*	-2%
COc1ccc(-c2csc(NC(=O)CSc3nnnn3C)n2)cc1OC	12%	-22	-22%	-21%	4%
CN(CC(=O)Nc1ccc(F)cc1)C(=O)c1ccc(-c2ccc(F)cc2)o1	-16%	-8	21µM*	?	-15%
Cc1sc(NC(=O)C2CC(=O)N(Cc3ccco3)C2)nc1-c1ccccc1 (centres undefined)	-14%	-21	?	?	-21%
CCOc1ccc(C(=O)Nc2ccc(C(=O)OCc3cc(=O)n4ccsc4n3)cc2)cc1	.	.	-13%	0%	.
Cc1ccccc1OCCNC(=O)c1ccccc1Sc1ccccc1C#N	0%	-17	16µM*	-21%	-1%
Cc1cc(=O)c2c(O)cc(O)c(C)c2o1	.	.	21µM*	?	.
Cc1cc2c(cc1S(=O)(=O)N1CCc3ccccc31)NC(=O)CO2	-16%	-79*	?	-17%	?
COc1cccc(CN(C)C[C@H]2OCc3cnnn3CCCC(=O)N([C@@H](C)CO)C[C@@H]2C)c1	8%	19	5%	3%	13%
SMILES	HT1080NT lethal	IL1B secr inh	DT40 TDP1 no CPT	TDP1 cell CPT	HT1080 IDH1KD tx
Cc1cc(C)n(C(C)Sc2ccccc2)n1 (centres undefined)	-9%	-15	-15%	-10%	-4%
CCc1cc2c(=O)c(-c3ccc4c(c3)OCCO4)coc2cc1OS(C)(=O)=O	-28%	-87*	?	-14%	?
COc1cccc(OC)c1OCCNC[C@@H]1COc2ccccc2O1	.	.	27µM*	27µM*	.
COc1ccc(S(=O)(=O)N2CCC(C(=O)NCCc3c[nH]c4ccccc34)CC2)cc1	3%	5	0%	?	9%
CCCCCOc1ccc(C(=O)N(Cc2ccco2)C2CCS(=O)(=O)C2)cc1 (centres undefined)	-5%	3	?	?	-18%
Cc1c(CCOC(=O)CC23CC4CC(CC(C4)C2)C3)sc[n+]1Cc1ccccc1	?	?	1.8µM*	2.1µM*	?
CCN1C(=O)C2(C(C(=O)c3cc4ccccc4o3)=C(O)C(=O)N2CCCN(C)C)c2ccccc21 (centres undefined)	-1%	-16	-10%	-1%	0%
COc1ccc(OCCCC(=O)ON=C(N)c2ccccc2Cl)cc1	14%	-7	15%	-2%	20%
CC(C)Oc1ccc(CNC(=O)c2cnc3sc(N4CCCC4)nn3c2=O)cc1	.	.	-29%	-23%	.
O=C(c1ccco1)N1CCN(C(=O)C(Sc2ccccc2)c2ccccc2)CC1 (centres undefined)	-17%	-3	?	16µM*	-14%
CCN1CCN(c2nc3c(c(=O)[nH]c(=O)n3C)n2CCCc2ccccc2)CC1	11%	1	-13%	-1%	0%
O=C(NCCC1CCCCN1S(=O)(=O)c1cccs1)C(=O)Nc1cccc(F)c1 (centres undefined)	2%	8	15µM*	23µM*	-11%
CCc1nnc(NC2=NCCC2)s1	10%	7	0%	16%	10%
Cc1cccc(COC(=O)CCCNC(=O)c2ccc(Cl)cc2)c1	1%	-7	-21%	-15%	3%
